Laboratory results reported in PubChem BioAssay (NCATS).
Unmarked numbers belong to inactive results. Records with an inconclusive call do not appear. Activity calls are given as the source filed them. Unless noted, calls come from the whole dose curve; as a rule, active = well fitted inhibition curve with a large enough effect; inconclusive = small, poorly fitted or top-dose-only effect; inactive = flat fitted curve, though single readings scatter.

target: Ubiquitin carboxyl-terminal hydrolase 1 (Homo sapiens) (UniProt O94782); assay: Inhibitors of USP1/UAF1: Pilot qHTS (AID 504865); settings: purified USP1/UAF1, Ub-rhodamine cleavage fluorescence; series mostly up to 114 µM; activity change, negative = inhibition: at the top concentration;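 note: rhodamine fluorescence freed from ubiquitin-rhodamine substrate followed over time; top concentration of the series differs between compounds; % is set by controls: 0 for no effect and ±100 for the full control effect; nearly all actives have a fitted effect of over 35% in size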
Sequence (O94782 whole entry, looked up): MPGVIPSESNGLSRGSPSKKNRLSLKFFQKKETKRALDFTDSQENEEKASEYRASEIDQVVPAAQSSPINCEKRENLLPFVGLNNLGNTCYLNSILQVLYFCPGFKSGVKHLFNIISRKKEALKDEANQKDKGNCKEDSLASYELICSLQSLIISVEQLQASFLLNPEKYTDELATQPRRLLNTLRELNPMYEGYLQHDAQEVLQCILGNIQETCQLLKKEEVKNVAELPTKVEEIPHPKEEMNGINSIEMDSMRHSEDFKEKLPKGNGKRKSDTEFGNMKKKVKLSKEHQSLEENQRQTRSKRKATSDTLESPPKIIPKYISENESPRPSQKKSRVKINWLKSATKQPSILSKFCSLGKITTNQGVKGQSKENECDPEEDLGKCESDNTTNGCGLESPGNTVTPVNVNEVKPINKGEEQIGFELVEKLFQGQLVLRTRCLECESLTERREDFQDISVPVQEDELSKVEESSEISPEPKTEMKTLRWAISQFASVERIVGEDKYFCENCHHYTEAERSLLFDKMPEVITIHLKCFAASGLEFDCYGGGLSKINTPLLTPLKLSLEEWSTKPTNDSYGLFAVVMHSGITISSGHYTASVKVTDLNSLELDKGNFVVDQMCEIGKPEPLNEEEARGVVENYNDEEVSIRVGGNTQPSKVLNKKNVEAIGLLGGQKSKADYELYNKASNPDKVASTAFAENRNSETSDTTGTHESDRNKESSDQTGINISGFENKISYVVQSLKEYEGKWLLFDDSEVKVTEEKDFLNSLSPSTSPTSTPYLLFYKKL
Procedure, shortened: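 1nM USP1/UAF1 + cpd, 15 min RT; start w/ Ub-Rho 150nM final; kinetic FL 480/540 nm, 6 reads q60 s. Buffer 50mM HEPES pH 7.8, 0.5mM EDTA, 1mM TCEP, 0.01% Tween-20, 0.1 mg/ml BSA.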

Row | SMILES | Potency | activity change, negative = inhibition
1 | CC(=O)NS(=O)(=O)c1ccc(N)cc1 | inactive | –
2 | CN1C[C@@H]2C[C@H]1CN2c1cc2c(cc1F)c(=O)c(C(=O)O)cn2C1CC1 | – | -8.74%
3 | COc1nccnc1NS(=O)(=O)c1ccc(N)cc1 | – | 0.411%
4 | OCc1ccc(Cl)cc1Cl | – | -6.47%
5 | Cc1c(N(C)C)c(=O)n(-c2ccccc2)n1C | inactive | –
6 | C1CCN2C[C@@H]3C[C@@H](CN4CCCC[C@@H]34)[C@H]2C1 | – | -4.47%
7 | CCN(CC)CCc1nc(-c2ccccc2)no1 | – | -1.32% [at 54.9 µM]
8 | OC(CCN1CCCC1)(c1ccccc1)C1CCCCC1 (stereo unspecified) | – | -6.97%
9 | CC(N)CCCC(C)(C)O (stereo unspecified) | – | -7.55%
10 | CC(=O)N[C@@H](CC(C)C)C(=O)O | – | -0.611% [at 54.9 µM]
11 | NC(=O)CCCCC1CCSS1 (stereo unspecified) | – | -1.47%
12 | O=C(O)CCCc1ccccc1 | – | -6.15%
13 | Cn1c([N+](=O)[O-])cnc1COC(N)=O | – | -12.5%
14 | CC1CCc2cc(F)cc3c(=O)c(C(=O)O)cn1c23 (stereo unspecified) | – | -1.07%
15 | CCCCOC(=O)c1ccc(N)cc1 | inactive | –
16 | O=C1c2ccccc2C(=O)C1c1ccc(Br)cc1 | – | -2.81%
17 | Nc1ccc(S(=O)(=O)c2ccc(N)cc2)cc1 | inactive | –
18 | C[N+](C)(C)CC[N+]1(C)Cc2c(Cl)c(Cl)c(Cl)c(Cl)c2C1 | inactive | –

Row | SMILES | Potency | activity change, negative = inhibition
19 | CCN1CC(CCN2CCOCC2)C(c2ccccc2)(c2ccccc2)C1=O (stereo unspecified) | – | -2.9%
20 | NC(=O)NC1NC(=O)NC1=O (stereo unspecified) | – | -1.63%
21 | Cc1ccsc1/C=C/C1=NCCCN1C | – | -5.44%
22 | O=C(O)CCCCC1CCSS1 (stereo unspecified) | – | 3.49%
23 | C/C=C/C(=O)N(CC)c1ccccc1C | – | -10.2%
24 | CCCCCC(C)N (stereo unspecified) | – | -8.95%
25 | O=C(Cn1ccnc1[N+](=O)[O-])NCCO | inactive | –
26 | COc1ccc(C(=O)N2CCN(CC(=O)N3CCOCC3)CC2)cc1 | – | 2.18%
27 | CCN(CC)S(=O)(=O)c1ccc(C(=O)O)cc1 | – | -7.52%
28 | O=C(CCBr)N1CCN(C(=O)CCBr)CC1 | – | -12.4%
29 | C[n+]1ccccc1/C=N/O | – | -4.18%
30 | Cc1c(C(=O)NCCO)[n+](=O)c2ccccc2n1[O-] | – | -0.0916%
31 | O=c1[nH]c2cc(C(F)(F)F)c(N3CCOCC3)cc2n(CP(=O)(O)O)c1=O | – | -5.94%
32 | CC[N+](CC)(CC(=O)Nc1c(C)cccc1C)Cc1ccccc1 | – | 8.46% [at 54.9 µM]
33 | NS(=O)(=O)c1cc(-c2nn[nH]n2)c(NCc2cccs2)cc1Cl | – | -13.4%
34 | O=C(NCCCN1CCOCC1)c1ccc(Cl)cc1 | – | 2.56%
35 | Cc1ccccc1N=Nc1ccc(N=Nc2c(O)ccc3ccccc23)c(C)c1 | – | -12.2%
36 | CC(CN(C)C)C(C)(O)Cc1ccc(Cl)cc1 (stereo unspecified) | – | -1.81%

target: DNA dC->dU-editing enzyme APOBEC-3G (Homo sapiens) (UniProt Q9HC16); assay: qHTS for inhibitors of Vif-A3G interactions: Validation (AID 588379); settings: Vif-A3G protein interaction assay; series mostly up to 46.1 µM; activity change, negative = inhibition: at the top concentration; note: 0% is about no effect
Sequence (Q9HC16 whole entry, looked up): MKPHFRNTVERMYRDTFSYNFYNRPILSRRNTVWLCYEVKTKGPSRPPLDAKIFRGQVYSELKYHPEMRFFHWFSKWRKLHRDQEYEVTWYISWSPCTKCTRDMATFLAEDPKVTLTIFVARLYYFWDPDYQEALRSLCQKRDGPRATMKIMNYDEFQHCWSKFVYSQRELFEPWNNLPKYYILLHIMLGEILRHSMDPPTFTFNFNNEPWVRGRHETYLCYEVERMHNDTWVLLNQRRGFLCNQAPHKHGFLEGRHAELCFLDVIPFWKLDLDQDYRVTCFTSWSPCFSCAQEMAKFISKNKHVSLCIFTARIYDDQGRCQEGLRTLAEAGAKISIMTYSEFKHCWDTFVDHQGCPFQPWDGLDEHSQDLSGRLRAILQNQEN
Procedure, shortened: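 Yellow fluorescence (Ex 488, Em 500-530) of Vif-coexpressing HeLa A3G-eYFP cells, scanned by Acumen cytometer, reports blocked A3G degradation. Cells plated at 700/well overnight at 37 deg C before compound addition, then a further overnight compound incubation at 37 deg C.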

Row | SMILES | activity change, negative = inhibition [%]
37 | C1CCN2C[C@@H]3C[C@@H](CN4CCCC[C@@H]34)[C@H]2C1 | 5.4
38 | CN[C@@H]1[C@H](O)[C@H](NC)[C@H]2O[C@@]3(O)C(=O)C[C@@H](C)O[C@H]3O[C@@H]2[C@H]1O | -0.865
39 | C[N+](C)(C)CC[N+]1(C)Cc2c(Cl)c(Cl)c(Cl)c(Cl)c2C1 | -0.632
40 | O=C(O)CCCCC1CCSS1 (stereo unspecified) | -1.37

target: Estrogen receptor (Homo sapiens) (UniProt P03372); assay: qHTS assay for small molecule antagonists of estrogen receptor alpha signaling (AID 588513; active = well fitted curve in the direction sought with a large enough effect in the signal ratio, with a control signal flat, not every such curve was filed as active; the % refers to the signal ratio; note: % is set by controls: 0 for no effect and ±100 for the full control effect); settings: ER-alpha-UAS-bla HEK293, beta-lactamase ratio, antagonist mode; series mostly up to 76.9 µM; activity, negative = inhibition: at the top concentration
Sequence (P03372 whole entry, looked up): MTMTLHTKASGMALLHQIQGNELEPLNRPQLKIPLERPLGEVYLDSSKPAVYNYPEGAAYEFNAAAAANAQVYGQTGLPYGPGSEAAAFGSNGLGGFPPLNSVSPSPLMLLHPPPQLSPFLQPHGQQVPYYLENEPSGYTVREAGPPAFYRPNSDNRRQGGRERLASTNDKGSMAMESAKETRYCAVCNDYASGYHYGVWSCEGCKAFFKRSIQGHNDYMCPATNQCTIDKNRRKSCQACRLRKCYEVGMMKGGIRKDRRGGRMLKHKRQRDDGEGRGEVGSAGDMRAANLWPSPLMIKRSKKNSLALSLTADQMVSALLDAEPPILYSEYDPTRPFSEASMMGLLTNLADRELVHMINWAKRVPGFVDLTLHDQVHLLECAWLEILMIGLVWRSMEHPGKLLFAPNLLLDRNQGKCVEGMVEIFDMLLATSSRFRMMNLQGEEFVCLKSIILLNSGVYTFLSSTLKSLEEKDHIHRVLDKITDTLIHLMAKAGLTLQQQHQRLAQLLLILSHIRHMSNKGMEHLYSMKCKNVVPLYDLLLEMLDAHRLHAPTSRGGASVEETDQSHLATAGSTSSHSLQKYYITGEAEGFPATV
Procedure, shortened: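 Beta-lactamase reporter, antagonist mode, HEK 293 GripTite cells; 0.5nM E2 stimulus, 18 h, 37 C; CCF4 dye 2 h RT; fluorescence. IC50 and efficacy from Hill fits, normalized to E2 and DMSO.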

Row | SMILES | activity, negative = inhibition [%] | outcome
41 | CC(=O)NS(=O)(=O)c1ccc(N)cc1 | 27.7 | –
42 | Cc1c(N(C)C)c(=O)n(-c2ccccc2)n1C | 18.1 | –
43 | CCCCOC(=O)c1ccc(N)cc1 | -13.5 | –
44 | Nc1ccc(S(=O)(=O)c2ccc(N)cc2)cc1 | – | inactive
45 | O=C(O)CCCCC1CCSS1 (stereo unspecified) | -4.38 | –
46 | CC[N+](CC)(CC(=O)Nc1c(C)cccc1C)Cc1ccccc1 | -15.7 | –

target: Estrogen receptor (Homo sapiens) (UniProt P03372); assay: qHTS assay for small molecule agonists of estrogen receptor alpha signaling (AID 588514; calls by dose curve;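 note: 0% = vehicle only and 100% = reference agonist; nearly all actives have a fitted effect of over 70% in size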); settings: ER-alpha-UAS-bla HEK293, beta-lactamase ratio, 18 h, percent of full estradiol response, vehicle zero; series mostly up to 76.8 µM; activation: at the top concentration
Procedure, shortened: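 Efficacy is expressed against 20 nM 17-beta-estradiol (100%) and DMSO basal (0%); EC50 from Hill equation. Assay: beta-lactamase reporter in ER-alpha-UAS-bla HEK 293 cells, 18 h compound incubation, CCF4 detection.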

Row | SMILES | activation [%] | outcome
47 | CC(=O)NS(=O)(=O)c1ccc(N)cc1 | 0.939 | –
48 | Cc1c(N(C)C)c(=O)n(-c2ccccc2)n1C | – | inactive
49 | Nc1ccc(S(=O)(=O)c2ccc(N)cc2)cc1 | – | inactive
50 | O=C(O)CCCCC1CCSS1 (stereo unspecified) | – | inactive
51 | CC[N+](CC)(CC(=O)Nc1c(C)cccc1C)Cc1ccccc1 | 1.81 | –
